# About 79,000 compounds went through this panel and 15% of them were active in at least one assay; those are over-represented in the sample as a whole. Values without a mark were called inactive. The source made the active and inactive calls. Cut-off read from the data, not from the text of the source: active = growth inhibition above about 70%; inactive = the rest.
# Experiment: NCI Yeast Anticancer Drug Screen. Data for the bub3 strain (AID 167)
# Details: S. cerevisiae bub3 mutant strain, active compounds read high; at 50.0 µM unless noted
# Description: Growth inhibition of yeast strains with defined genetic alterations is measured as a screen for potential anti-cancer activity. Selected strains with alterations in DNA damage repair or cell cycle control were exposed to compounds and growth inhibition was measured relative to vehicle treated controls. The strain used in this assay is bub3
row,Compound,growth inhibition
1,Cn1c([N+](=O)[O-])cnc1CSc1nc(-c2ccccc2)no1,5.25%
2,O=C(O)C1C2CC=CCC21 (stereo not given),12.2%
3,O=C(O)c1ccc(NCO)cc1,4.3%
4,O=C1OCCOCCOCCOCCOCCOC(=O)c2cccc1n2,12.5%
5,CCCCCCCCCCCC(=O)CCCCCCCCCCCC(=O)OC,45%
6,CCOC(=O)C(C)NC(=O)NC12CC3CC(CC(F)(C3)C1)C2 (stereo not given),8.45%
7,Clc1ccccc1Nc1nc(Nc2ccccc2Cl)nc(Nc2ccccc2Cl)n1,7.3%
8,CC1=CC(C)(C)N(C)C(N)=N1,-2.65%
9,CNC(=O)NCCCCC(NC(=O)OCc1ccccc1)C(=O)OCc1ccccc1 (stereo not given),1.15%
10,CCCCCCC(C)OB(OC(C)CCCCCC)OC(C)CCCCCC (stereo not given),-41.4%
11,COc1ccc(C(=O)C(=O)c2ccccc2Cl)cc1,17.8%
12,NC(=O)C1CC1,9.25%
13,CN(C)C(=O)C(c1ccccc1)C(c1ccccc1)N(C)C=O (stereo not given),-8.3%
14,Cc1c2c(c(C)c3c1C(=O)c1cc4c(cc1C3=O)OCO4)OC(C)(C)O2,11.6%
15,OC1CSc2nc3ccccc3n2C1 (stereo not given),20.8%
16,CC(=O)NC1=NC(=O)/C(=C/c2ccccc2Cl)N1C,-8.85%
17,O=C(O)C1Oc2cc3ccccc3cc2O1,23.1%
18,COc1ccc(C(=O)N2N=C(C)C(C)(C)C2(C)O)cc1 (stereo not given),-29.8%
19,O=C1c2cccc3cc([N+](=O)[O-])cc(c23)C(=O)N1C(CO)(CO)CO,16%
20,CCOP(=O)(C/C(=N/NC(C)(C)C)C(=O)Nc1nc2ccc(C)cc2s1)OCC,-0.5%

row,Compound,growth inhibition
1,CN(C)C(Cc1cnc[nH]1)C(=O)N1CCCC1C(N)=O (stereo not given),-20.8%
2,O=C1C(CN2CCCC2)CCCC1CN1CCCC1 (stereo not given),7.3%
3,C1=C(Nc2ccccc2)C(=Nc2ccccc2)C=C(Nc2ccccc2)C1=Nc1ccccc1,1.65%
4,N#C/C=C\c1ccc(-c2cc(C(F)(F)F)cc(C(F)(F)F)c2)o1,10.8%
5,O=C(NCCOC(=O)OCCNC(=O)NC1CCCCC1)NC1CCCCC1,4.1%
6,CN(C)c1ccc(/C=C/C(=O)N[C@@H]2C(=O)N3[C@@H]2SC(C)(C)[C@@H]3C(=O)O)cc1,-12.8%
7,c1ccc(C2Cc3ccccc3C2c2ccccc2)cc1 (stereo not given),-7.6%
8,Cc1ccc(S(=O)(=O)N(CC(=O)c2ccccc2)c2ccc(Br)cc2)cc1,2.05%
9,CC(=O)OCC1OC(OC(C)=O)C(NC(=O)c2ccccc2)C(OC(C)=O)C1OC(C)=O (stereo not given),17.4%
10,O=C(NCCCN1CCN(CCCNC(=O)Nc2ccc(N=Nc3ccccc3)cc2)CC1)Nc1ccc(N=Nc2ccccc2)cc1,-1.8%
11,O=C(NC(CSC(c1ccccc1)(c1ccccc1)c1ccccc1)C(=O)O)OC(c1ccccc1)c1ccccc1 (stereo not given),89.5% (active)
12,Cc1ccc(C(=O)OCC(C)C)s1,-6.55%
13,Cc1ccccc1OC(=O)Oc1ccccc1C,21.1%
14,Cc1cccc(Cl)c1NC(=O)c1c(Cl)c(Cl)c(Cl)c(Cl)c1C(=O)O,-1.65%
15,CC(C)(C)C(C(=O)O)C(=O)O,5.2%
16,CCC12C=CCN3CC[C@@]4(c5cc([C@@]6(C(=O)OC)C[C@@H]7CN(CCc8c6[nH]c6ccccc86)C[C@](O)(CC)C7)c(OC)cc5N(C)[C@H]4[C@@](O)(C(=O)NCCCCCCCCCCCC(=O)O)[C@@H]1O)C32 (stereo not given in full),25.3%
17,Nc1c(I)cc(I)c(C(=O)O)c1I,-25.4%
18,O=C(O)NC(=O)c1cc([N+](=O)[O-])ccc1COC1CCCCO1 (stereo not given),14.9%
19,COc1ccc(C2S/C(=C\c3ccc(OC)cc3OC)C(=O)N2NC(=O)Cc2ccccc2)cc1 (stereo not given),-14.1%
20,CC(=O)Oc1ccccc1C(=O)N(N)CCSc1ccc(Cl)cc1,-12.5%
